# Assay results taken from PubChem BioAssay.
# Activity calls are given as the source filed them.
# Columns and labels:
# [1] = tested on: PRMT1 (protein arginine N-methyltransferase 1); assay: small molecules binding arginine methyltransferase PRMT1 – biochemical, small-molecule microarray, 635 nm fluorescence, primary screen (AID 1088); settings: higher = more signal;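 note: binding of Prmt1 protein to compounds spotted on small-molecule microarray slides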
# [2] = growth effects on S. cerevisiae YJM789 – YJM789 clinical isolate, OD600, 24 h, basal, primary screen (AID 1089); settings: higher = more signal, called active from +8 up or from −8 down;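 note: growth of clinical yeast isolate S. cerevisiae YJM 789 seeded 1000 cells per well; test concentration not given here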
# [3] = S. pombe growth modifiers, basal conditions – strain 972, OD600, 24 h, no modulator, primary screen (AID 1090);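 note: basal condition with compound alone and no growth modifier present; test concentration not given here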; settings: S. pombe 972 growth, higher = more signal, called active from +8 up or from −8 down
# [4] = budding yeast growth modifiers under rapamycin – strain BY4716, OD600, 96 h, primary screen (AID 1091); note: test concentration not given here; settings: S. cerevisiae BY4716 + rapamycin, higher = more signal, called active from +8 up or from −8 down
# [5] = target: Torsin-1A-interacting protein 2 (Homo sapiens) (UniProt Q8NFQ8); assay: small molecules binding lysate-expressed LULL1 – cell lysate, human LULL1 lysate, 635/667 nm fluorescence, primary screen (AID 1092); settings: small-molecule microarray, hLULL1 lysate binding, 635 nm fluorescence; higher = more signal;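 note: probe is lysate of COS7 cells overexpressing human LULL1; score merges per-feature 667 nm fluorescence with signal-to-noise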
# [6] = optical density change of DRC41 E. coli – strain DRC41, OD650, 24 h, E. coli filamentation project, primary screen (AID 1093);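 note: MC1000 strain lacking acrAB efflux and sulA so SOS filamentation is blocked; test concentration not given here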; settings: E. coli DRC41 growth, higher = more signal, called active from +8 up or from −8 down
# [7] = probe aLefty2 binding to arrayed compounds – biochemical, biotinylated probe, 635/667 nm fluorescence, primary screen (AID 1094); settings: small-molecule microarray, higher = more signal;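 note: score merges spot fluorescence near 667 nm with spot signal-to-noise ratio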
# [8] = tested on: Noggin (protein binding on small-molecule microarray); assay: small molecules binding Noggin protein – biochemical, 635/667 nm fluorescence, primary screen (AID 1095); settings: 635 nm fluorescence, higher = more signal;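 note: score merges 667 nm feature fluorescence with signal to noise over triplicate slides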
# [9] = target: Neurogenic locus notch homolog protein 3 (Homo sapiens) (UniProt Q9UM47); assay: small molecules binding NOTCH3 protein – biochemical, 635/667 nm fluorescence, primary screen (AID 1096); settings: small-molecule microarray, 635 nm fluorescence, higher = more signal
# [10] = probe aEGFR binding to arrayed compounds – biochemical, biotinylated probe, 635/667 nm fluorescence, primary screen (AID 1097); settings: small-molecule microarray, higher = more signal;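 note: probe is a biotinylated anti-EGFR antibody binding compounds printed on slides; score combines fluorescence near 667 nm and signal to noise of each spot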
# Chain of Neurogenic locus notch homolog protein 3 (Homo sapiens) (Q9UM47 whole entry, looked up): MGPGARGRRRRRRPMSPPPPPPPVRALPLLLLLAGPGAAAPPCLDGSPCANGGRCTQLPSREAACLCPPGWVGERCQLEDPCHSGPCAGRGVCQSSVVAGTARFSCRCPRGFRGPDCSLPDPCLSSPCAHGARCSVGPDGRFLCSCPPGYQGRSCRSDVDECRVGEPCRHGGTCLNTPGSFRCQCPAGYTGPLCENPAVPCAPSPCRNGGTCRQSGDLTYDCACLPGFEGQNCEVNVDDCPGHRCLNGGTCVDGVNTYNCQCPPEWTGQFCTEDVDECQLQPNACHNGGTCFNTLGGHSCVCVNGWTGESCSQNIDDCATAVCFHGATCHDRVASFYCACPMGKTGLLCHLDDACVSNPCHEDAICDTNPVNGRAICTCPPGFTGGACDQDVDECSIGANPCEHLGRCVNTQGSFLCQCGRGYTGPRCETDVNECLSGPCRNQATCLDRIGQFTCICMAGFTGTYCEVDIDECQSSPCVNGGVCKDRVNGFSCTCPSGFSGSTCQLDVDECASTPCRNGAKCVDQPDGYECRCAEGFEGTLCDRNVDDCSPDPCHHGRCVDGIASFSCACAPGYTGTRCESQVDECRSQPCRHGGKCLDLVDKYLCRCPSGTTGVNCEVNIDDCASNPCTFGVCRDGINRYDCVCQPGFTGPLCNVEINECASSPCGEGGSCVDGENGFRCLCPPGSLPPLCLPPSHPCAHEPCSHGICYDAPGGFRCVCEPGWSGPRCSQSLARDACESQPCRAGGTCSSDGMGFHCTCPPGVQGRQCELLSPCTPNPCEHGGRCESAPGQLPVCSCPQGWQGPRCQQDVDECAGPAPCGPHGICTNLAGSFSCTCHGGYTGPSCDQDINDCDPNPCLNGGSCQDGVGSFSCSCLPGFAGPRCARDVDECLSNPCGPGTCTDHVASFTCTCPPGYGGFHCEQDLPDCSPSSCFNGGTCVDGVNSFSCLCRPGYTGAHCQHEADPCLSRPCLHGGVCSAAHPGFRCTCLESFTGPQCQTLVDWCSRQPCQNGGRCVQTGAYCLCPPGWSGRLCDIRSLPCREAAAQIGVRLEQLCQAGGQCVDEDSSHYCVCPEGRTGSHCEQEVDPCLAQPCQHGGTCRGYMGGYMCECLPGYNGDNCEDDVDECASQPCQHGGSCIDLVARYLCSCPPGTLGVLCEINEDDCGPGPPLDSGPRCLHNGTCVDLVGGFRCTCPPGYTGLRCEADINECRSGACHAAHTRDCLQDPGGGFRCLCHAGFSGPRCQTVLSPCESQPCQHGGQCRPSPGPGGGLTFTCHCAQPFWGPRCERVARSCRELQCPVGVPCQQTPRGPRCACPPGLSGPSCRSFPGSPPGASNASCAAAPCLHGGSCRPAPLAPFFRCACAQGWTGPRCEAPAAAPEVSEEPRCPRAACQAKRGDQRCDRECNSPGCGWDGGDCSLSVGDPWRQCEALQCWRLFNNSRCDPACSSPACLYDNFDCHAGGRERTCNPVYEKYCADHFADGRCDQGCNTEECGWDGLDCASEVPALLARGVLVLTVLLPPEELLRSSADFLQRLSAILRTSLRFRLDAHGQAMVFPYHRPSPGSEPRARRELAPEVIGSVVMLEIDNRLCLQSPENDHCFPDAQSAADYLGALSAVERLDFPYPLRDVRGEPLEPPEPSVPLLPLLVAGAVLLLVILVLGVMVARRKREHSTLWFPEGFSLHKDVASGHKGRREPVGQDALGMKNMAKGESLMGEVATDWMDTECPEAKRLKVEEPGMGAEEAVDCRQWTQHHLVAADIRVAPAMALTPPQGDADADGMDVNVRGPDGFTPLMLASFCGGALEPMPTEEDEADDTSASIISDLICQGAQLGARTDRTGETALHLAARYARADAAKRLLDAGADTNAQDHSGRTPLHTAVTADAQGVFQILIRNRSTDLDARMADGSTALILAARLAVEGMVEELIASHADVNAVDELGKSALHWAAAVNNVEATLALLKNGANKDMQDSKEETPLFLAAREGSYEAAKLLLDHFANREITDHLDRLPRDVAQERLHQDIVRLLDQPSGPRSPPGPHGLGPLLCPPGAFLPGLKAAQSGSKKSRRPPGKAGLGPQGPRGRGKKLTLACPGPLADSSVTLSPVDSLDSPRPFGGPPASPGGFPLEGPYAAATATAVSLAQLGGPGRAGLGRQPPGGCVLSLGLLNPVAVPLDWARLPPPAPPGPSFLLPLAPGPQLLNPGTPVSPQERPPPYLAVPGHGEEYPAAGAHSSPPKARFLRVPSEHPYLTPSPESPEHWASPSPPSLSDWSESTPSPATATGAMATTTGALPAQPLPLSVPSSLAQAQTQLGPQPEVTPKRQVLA
# Chain of Torsin-1A-interacting protein 2 (Homo sapiens) (Q8NFQ8 whole entry, looked up): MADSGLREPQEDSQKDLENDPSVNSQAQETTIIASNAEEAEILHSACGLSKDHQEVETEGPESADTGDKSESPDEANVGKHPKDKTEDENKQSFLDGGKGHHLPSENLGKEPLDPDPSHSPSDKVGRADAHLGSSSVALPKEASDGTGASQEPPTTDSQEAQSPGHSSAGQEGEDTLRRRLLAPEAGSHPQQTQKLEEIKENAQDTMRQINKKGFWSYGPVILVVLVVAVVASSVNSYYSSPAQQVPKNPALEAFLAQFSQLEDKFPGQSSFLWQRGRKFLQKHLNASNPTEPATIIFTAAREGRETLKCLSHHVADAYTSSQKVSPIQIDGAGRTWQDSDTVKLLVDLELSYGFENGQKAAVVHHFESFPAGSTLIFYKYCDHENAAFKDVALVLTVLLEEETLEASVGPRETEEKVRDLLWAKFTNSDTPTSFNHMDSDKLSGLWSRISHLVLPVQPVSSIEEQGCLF
Structure (SMILES),composite z-score [1],z-score [2],z-score [3],z-score [4],composite z-score [5],z-score [6],composite z-score [7],composite z-score [8],composite z-score [9],composite z-score [10]
COC(=O)[C@@H]1CCCN1C(=O)[C@@H](C)CO,0.177,-1.12 (inactive),-0.988 (inactive),0.258 (inactive),0.93,-0.197 (inactive),-0.152,0.415,0.753,0.0055
[N-]=[N+]=NCc1ccccc1C[C@]1(C(=O)NCc2ccccc2)N=C(c2ccc(OCCCO)cc2)O[C@H]1c1ccccc1N=[N+]=[N-],1.26,0.228 (inactive),1 (inactive),6.01 (inactive),3.17,0.368 (inactive),0.284,0.179,0.755,0.464
CC(CCN1CCCCc2nc(C)c(C)cc21)=NOC(C)CN1CCCCc2nc(C)c(C)cc21 (stereo not given),1.52,-1.32 (inactive),-1.49 (inactive),0.187 (inactive),2.37,-0.0919 (inactive),-0.0101,1.04,1.07,0.272
CC(=O)O[C@H]1C2=C(C(=O)[C@@H]3O[C@@H]31)[C@H]1C(C)O[C@@H]2[C@@]23C(=O)[C@@H]4O[C@@H]4[C@@H](O)C2=CO[C@H](C)[C@@H]13 (stereo not given in full),0.417,0.014 (inactive),-0.361 (inactive),0.465 (inactive),-0.0273,0.16 (inactive),-0.265,-0.0408,0.0275,-0.0671
COc1ccccc1CN1C(=O)c2ccccc2[C@@H](C(=O)NCC(F)(F)F)[C@@H]1c1ccc(CO)cc1,1.55,0.21 (inactive),0.74 (inactive),-0.296 (inactive),2.37,1.49 (inactive),-0.107,1.11,1.06,-0.179
CCOc1ccc(N2C(=O)/C(=C/C=C/c3ccccc3OC)S(=O)(=O)C2c2cccc([N+](=O)[O-])c2)cc1 (stereo not given),-0.167,-3.8 (inactive),-3.13 (inactive),0.648 (inactive),0.236,0.841 (inactive),-0.0342,0.39,0.638,-0.103
C[C@@H](c1ccccc1)N1C(=O)[C@H]2[C@H]3[C@H](O)[C@H](O)CC(=NNC(=O)OCc4ccccc4)[C@H]3CC[C@H]2C1=O,-0.26,0.547 (inactive),0.408 (inactive),0.698 (inactive),0.71,0.687 (inactive),0.2,0.124,-0.246,0.229
COc1ccc(-c2nc3c(c4c2C[C@H](C)OC4)CN(CCC(C)C)CC3)cc1,1.31,0.382 (inactive),-0.692 (inactive),0.0635 (inactive),1.5,0.618 (inactive),-0.142,0.501,0.982,0.167
COC(=O)[C@@H]1N=C(c2ccc(OCCCO)cc2)O[C@@H]1c1ccccc1N=[N+]=[N-],1.5,-2.6 (inactive),-7.5 (inactive),-1.15 (inactive),3.01,1.2 (inactive),0.19,-0.179,0.487,-0.027
CCc1cc2c(nc1CC)CCN(CCC(C)=NOC[C@@H](O)[C@H]1O[C@@H]3OC(C)(C)O[C@@H]3[C@H]1O)C2,0.85,-1.63 (inactive),0.24 (inactive),-0.282 (inactive),0.767,0.71 (inactive),-0.175,0.276,0.0003,-0.0343
CCOC(=O)CCN1C(=O)[C@H]2[C@H]3[C@H](O)C=CC(=O)[C@@H]3CC[C@H]2C1=O,0.0492,0.595 (inactive),0.361 (inactive),1.42 (inactive),0.215,0.399 (inactive),-0.239,0.641,0.629,0.0439
CC=CC1=C(CO)[C@H](O)[C@H]2O[C@H]2[C@H]1O,1.23,0.505 (inactive),0.317 (inactive),1.12 (inactive),-0.0789,0.131 (inactive),-0.24,0.834,0.67,-0.0382
CO[C@@H]1COC(=O)CC=C[C@@H](C)[C@H](OC)COC(=O)[C@H](COCc2ccccc2)NC(=O)CC=C[C@H]1C,0.234,0.122 (inactive),-0.556 (inactive),-0.0857 (inactive),-1.32,0.024 (inactive),-0.185,0.846,-0.778,-0.231
COCCOC(=O)N1C(=O)[C@@]2(c3cc(C#CC4(O)CCCCCC4)ccc31)[C@H](C(=O)N1CCN(c3ncccn3)CC1)[C@H]1C(=O)O[C@H](c3ccccc3)[C@H](c3ccccc3)N1[C@@H]2c1ccc(OCCO)cc1,1.53,2.12 (inactive),1.35 (inactive),5.93 (inactive),2.61,2.25 (inactive),-0.0075,1.64,1.08,0.0779
C#CCCCON=C1C[C@@H](O)[C@@H](O)[C@@H]2[C@@H]3C(=O)N(Cc4ccccc4)C(=O)[C@@H]3CC[C@H]12,0.0491,-0.609 (inactive),-0.216 (inactive),-1.49 (inactive),-0.172,-0.0603 (inactive),-0.0294,0.407,0.297,-0.102
COC(=O)C1=C(C)[C@@H](O)[C@@H](C)[C@H](c2c(OC)c(OC)c(C)c(OC)c2OC)O1,-0.462,0.645 (inactive),0.629 (inactive),-0.22 (inactive),-0.166,0.164 (inactive),-0.142,0.461,0.105,-0.106
COC(=O)[C@H](C)NC(=O)[C@@H](C)CO,1.46,0.0198 (inactive),-0.0164 (inactive),0.669 (inactive),1.68,-0.8 (inactive),-0.0607,0.67,1.07,-0.0578
O=C1[C@H]2[C@H]3[C@H](O)[C@H](O)CC(=NOCc4ccccc4)[C@H]3CC[C@H]2C(=O)N1c1cccc(Oc2ccccc2)c1,1.48,-0.0026 (inactive),0.019 (inactive),-1.12 (inactive),2.41,0.211 (inactive),-0.0654,0.729,0.824,0.0801
CCCC[C@@H](O)C1=C(C)C[C@H]2C(=O)N(Cc3ccccc3)C(=O)[C@H]2[C@H]1CO,0.18,-0.812 (inactive),-2.19 (inactive),0.0211 (inactive),-0.463,0.706 (inactive),-0.0998,0.283,0.15,-0.159
CC(C)[Si]1(C(C)C)O[C@@H](c2ccccc2)c2cc(C3CC3)nc(-c3ccccc3)c21,0.0587,-0.443 (inactive),-5.5 (inactive),-0.215 (inactive),-0.332,-0.867 (inactive),-0.34,-0.207,0.492,-0.0304
CO[C@H]1COC(=O)[C@@H]2CCCN2C(=O)[C@@H](C)COC(=O)CC=C[C@@H]1C,1.47,-0.62 (inactive),0.0569 (inactive),-1.53 (inactive),-0.652,0.264 (inactive),-0.238,0.927,0.665,0.0082
O=C1[C@H]2[C@H]3[C@H](O)[C@H](O)CC(=NOC[C@@H](O)COCc4ccco4)[C@H]3CC[C@H]2C(=O)N1c1cccc(Oc2ccccc2)c1,-0.267,-0.19 (inactive),0.549 (inactive),-0.502 (inactive),-0.306,0.354 (inactive),-0.172,1.55,-0.413,-0.174
COCCOC(=O)N1C(=O)[C@@]2(c3cc(C#CC4(O)CCCCCC4)ccc31)[C@H](c1ccc(OCCO)cc1)N1[C@H](c3ccccc3)[C@H](c3ccccc3)OC(=O)[C@H]1[C@@H]2C(=O)NC[C@H](O)c1ccccc1,1.55,2.19 (inactive),0.874 (inactive),6.86 (inactive),2.87,1.6 (inactive),-0.0212,0.816,1.03,-0.0555
C#C[C@@H](CC)O[Si](C#Cc1ccc(Oc2ccccc2)cc1)(C(C)C)C(C)C,1.29,0.356 (inactive),-0.951 (inactive),1 (inactive),0.964,-0.44 (inactive),-0.152,0.269,0.916,-0.0028
CC(C)NC(=O)[C@@H]1c2ccccc2C(=O)N(CC23CC4CC(CC(C4)C2)C3)[C@H]1c1ccc(CO)cc1,1.57,-1.44 (inactive),-1.81 (inactive),-0.241 (inactive),2.68,1.43 (inactive),-0.143,0.701,1.04,0.0633
C[N+](C)(C)CCCCCCNC(=O)[C@@H]1C[C@@H]2C(=O)N3CCC[C@H]3C(=O)N2[C@@H]1c1cccc(OCCO)c1,1.44,-1.6 (inactive),-0.0376 (inactive),-1.06 (inactive),3.14,0.784 (inactive),-0.0898,1.88,0.245,-0.0967
COCCCNC(=O)[C@]1(Cc2ccccc2)N=C(c2ccc(OCCCO)cc2)O[C@@H]1c1ccccc1,1.44,-1 (inactive),-1.32 (inactive),-1.41 (inactive),3.61,-0.806 (inactive),0.0814,0.468,0.129,-0.0594
O[C@@H](Cc1ccccc1)[C@H]1C2C=CCCC(c3ccccc3)=C2CN1Cc1cccc(Cl)c1 (stereo not given in full),1.44,-0.122 (inactive),-3.65 (inactive),-1.09 (inactive),1.73,2.78 (inactive),-0.106,0.96,1.12,-0.0549
Cc1cc2c(c(=O)o1)[C@H](O)[C@H]1O[C@H]1C2=O,0.527,0.228 (inactive),-4.24 (inactive),-0.643 (inactive),-0.186,-1.02 (inactive),-0.0569,0.651,0.312,-0.0007
